The source of these data is PubChem BioAssay AID463173 (ICCB-Longwood Screening Facility, Harvard Medical School, 2010).

The whole screen tested about 52,000 compounds, of which about 4,300 (8.3%) were called active. This excerpt belongs to a sample that is enriched for actives. A number with no mark means an inactive call. No stated cut-off is given here; in the data, active means survival mostly below about 52% (no sharp cut-off); inactive means mostly above about 56%.

The experiment concerns DeltatarO mutant. Nature of the experiment: growth inhibition of S. aureus wild type versus tarO mutant, primary screen, teichoic acid synthesis inhibitors, RN4220, OD600 (AID 463173). Particulars: OD600, 18 h, hits give low values, screened at 18.75 µg/mL (by protocol).
As to `Cc1ccc(NC(=O)Cn2c(CCC(=O)O)ccc2-c2ccc(Cl)cc2)cc1`, the survival was 53%. `CCOc1ccccc1N1CC(c2nc3ccccc3n2CCOc2ccc(OC)cc2)CC1=O` (stereo unspecified): the survival was 62%. `CC(=O)Nc1ccc(NC(=O)c2cc(-c3ccc4c(c3)OCCO4)on2)cc1`: the survival is 118%. Turning to `O=C(Nc1c(C(=O)N2CCN(c3ccc(F)cc3)CC2)oc2ccccc12)c1ccco1`, the survival is 74%. Consider `CCOc1ccc(-n2c(SCC(=O)Nc3cccc(Cl)c3)nc3c(oc4ccccc43)c2=O)cc1`, for which the survival is 58%.

`CCc1ccc(-c2nc(CSCC(=O)N3CCN(c4ccc(F)cc4)CC3)c(C)o2)cc1`: the survival was 73%. For `CC1CCCN(C(=O)c2cc3c(Cl)nc4ccccc4c3s2)C1` (stereo unspecified), the survival is -5% (active). As for `CCOC(=O)c1c(-c2cccs2)csc1NC(=O)C(F)(F)F`, the survival was 70%.

`Cc1ccc(Cn2cc(CCC(=O)NC3CCC(C)CC3)c3ccccc32)cc1` (stereo unspecified): the survival was 74%. As to `COc1ccc(C2Nc3ccccc3-c3nnc(SC)nc3O2)cc1C` (stereo unspecified), the survival was 67%. As to `COc1ccc2c(c1)-c1nc(NC(=O)c3cc(OC)c(OC)c(OC)c3)sc1CC2`, the survival is 57%. As to `N#Cc1c(N2C(=O)C3C4C=CC(C4)C3C2=O)sc2c1CCCC2` (stereo unspecified), the survival is 71%. With `O=C(CCn1cnnn1)Nc1ccc(F)cc1`, the survival was 72%. The figure for `Cc1ccc(C2c3cccn3CCN2S(=O)(=O)c2ccc([N+](=O)[O-])cc2)cc1` (stereo unspecified) is 99%; for `O=C(NCc1cccc(Cl)c1)c1ccc(NC(=O)N2CCSc3ccccc32)cc1` it is 57%; for `Cc1ccccc1-c1nn2c(=O)cc(CN3CCN(C(=O)c4ccccc4Br)CC3)nc2s1` it is 116%. The figure for `Cc1ccc(Nc2c(-c3ccc(C)cc3)nc3ccc(C)cn23)cc1` is 117%; for `Cc1ccc(NC(=O)c2nc(S(C)(=O)=O)ncc2N(Cc2cccc(F)c2)Cc2ccco2)cc1C` it is 45%. As to `Cc1ccc(CCNC(=O)c2cc3c(s2)-c2c(C)cccc2OC3)cc1`, the survival is 93%. As to `COc1ccccc1N1CCN(c2nc3ccc(C(=O)c4ccccc4)cc3n3c(C)nnc23)CC1`, the survival was 46% (active). Consider `COc1ccc(N(C)C(=O)Cn2cc(S(=O)(=O)N3CCN(c4ccccc4F)CC3)c3ccccc3c2=O)c(OC)c1`, for which the survival is 97%. Regarding `CCCc1cc(=O)[nH]c(Nc2cccc(Cl)c2Cl)n1`, the survival was 68%. Turning to `CCN(CC)CCNC(=O)C(=O)NCC(c1cccnc1)N1CCN(c2ccccc2)CC1` (stereo unspecified), the survival was 100%. The result for `Cc1ccc(NC(=O)CCCn2c(=O)c3cccn3c3ccccc32)c(C)c1` reads 49%.

`CCc1ccc(NCc2cc3cc4c(cc3n(CC(=O)Nc3ccc(Cl)cc3)c2=O)OCO4)cc1`: the survival is 135%. As to `Cn1cc(-c2nnc(-c3ccccc3)o2)c2ccccc21`, the survival was 94%. Regarding `COc1ccc(CCNC(=O)c2cc(C)nc3c2c(C)nn3-c2ccccc2)cc1OC`, the survival is 92%.

With `Cc1cc(C)c(NC(=O)c2cc(C)nc3c2c(C)nn3-c2cccc(F)c2)c(C)c1`, the survival was 94%.

With `CCn1nc(C)c(CCN(C)C(=O)Nc2cc(OC)c(OC)c(OC)c2)c1C`, the survival is 89%. In the case of `COC(=O)c1cc2occc2n1Cc1cccc(C)c1`, the survival is -6% (active). Consider `Cc1ccc(CNC(=O)NC2COc3ccccc3C2)cc1` (stereo unspecified), for which the survival was 107%.

Consider `Cc1ccc(-c2nc3ccccc3o2)cc1NC(=O)Cc1ccc(Cl)cc1`, for which the survival is 73%. Take `Cc1ccc(C)c(N2CCN(C(=O)CCS(=O)(=O)c3ccc4c(c3)CC(=O)N4C)CC2)c1`: the survival was 89%. Consider `CCOc1cc(C(=O)N2CCC(c3ccncc3)CC2)cc(OCC)c1OCC`, for which the survival was 17% (active). The result for `O=S(=O)(c1ccccc1)c1nnn2c1nc(NCc1cccs1)c1sccc12` reads 87%. On to `CCc1ccc(CNC(=O)c2ccc(-n3c(C)cc4c3CCC(C)C4)cc2)cc1` (stereo unspecified), for which the survival is 123%. For the compound `O=C(CSc1nnc(-c2ccc(Cl)cc2)o1)N1CCc2ccccc21`, the survival was 96%. With `CCOC(=O)c1cc(OC(=O)c2cccc(C)c2)n(-c2ccccc2)n1`, the survival was 59%.

Take `COc1ccc(C2C(C(=O)Nc3cccnc3)=C(C)Nc3nc(SCc4ccccc4)nn32)cc1` (stereo unspecified): the survival was 57%. For `COc1ccc(-c2nnc(SCc3nnc(-c4ccccc4)o3)o2)cc1OC`, the survival is 73%. The figure for `COc1ccc(N2CCN(Cc3nc(-c4ccc(C)cc4)no3)CC2)cc1` is 48%. Take `O=C1c2[nH]nc(-c3ccccc3O)c2C(c2ccccc2F)N1Cc1ccncc1` (stereo unspecified): the survival is 94%. Consider `COc1ccccc1C(=O)Nc1c(C(=O)N(C)c2ccccc2)sc2nc(C)cc(C)c12`, for which the survival was 58%. As to `COc1ccc(S(=O)(=O)N(Cc2nc(-c3ccc(C)cc3)no2)C2CCCCC2)cc1`, the survival is 63%. As for `C/C(=N\N=C1/NC(=O)C(CC(=O)O)S1)c1ccc(C)o1` (stereo unspecified), the survival is 101%. On to `Brc1ccc2nc(SCCOc3ccccc3)[nH]c2c1`, for which the survival was -1% (active).

On to `O=C(NC1CCCCC1)c1cc2c(Cl)nc3ccccc3c2s1`, for which the survival is 80%. The figure for `CCN1CCN(C(c2cccc(OC)c2)c2c(O)cc(C)n(Cc3ccco3)c2=O)CC1` (stereo unspecified) is 120%; for `Cc1ccccc1C(=O)Nc1ccc(-c2nc3ccccc3o2)cc1` it is 101%. In the case of `CCOC(=O)C1CCCN(C(=O)Cn2ncc3c([nH]c4ccccc43)c2=O)C1` (stereo unspecified), the survival was 83%.

Turning to `CCCCOC(=O)OC1CCS(=O)(=O)C1` (stereo unspecified), the survival was 66%. The result for `CCN(c1ccc(OC)cc1)S(=O)(=O)c1nnc(NC(=O)c2ccccc2C)s1` reads 37% (active). As for `Cc1cc(Nc2cccc(O)c2)c2cccc(Br)c2n1`, the survival was 61% (active). With `COc1cccc(N2CCN(C(=O)C3CCC(CNS(=O)(=O)c4ccc(Br)s4)CC3)CC2)c1` (stereo unspecified), the survival was 78%.

With `CCN(CCCNC(=O)c1c(C)oc2ncn(CC(C)C)c(=O)c12)Cc1ccccc1`, the survival is 83%.

In the case of `O=C(c1ccc(F)cc1)N1CCN(CCc2ccncc2)CC1`, the survival is 84%. Consider `COc1ccc(C)cc1-n1cnc2cc(C(=O)NC3CCCC3)ccc21`, for which the survival was 119%. As for `COc1ccc(N(C(=O)Cn2nnc3ccccc32)C(C(=O)NCC2CCCO2)c2sccc2C)cc1` (stereo unspecified), the survival was 94%. On to `COC(=O)c1ccccc1NC(=O)c1nc(S(=O)(=O)Cc2cccc(C)c2)ncc1Cl`, for which the survival is 39% (active). Take `CC1CCCN(c2csc3ccccc3c2=O)C1` (stereo unspecified): the survival is 69%. The figure for `CCCCNc1nc2c(c(=O)n(Cc3ccc(Cl)cc3)c(=O)n2C)n1C` is 56%; for `COc1ccccc1NC(=O)c1c(NC(=O)c2ccccc2F)sc2c1CCC2` it is 136%; for `CN(c1ccccc1)S(=O)(=O)c1nnc(NC(=O)C2CCCCC2)s1` it is 65%. Take `O=C(Cn1cccc1C(=O)c1ccccc1)NCc1ccc(Cl)cc1`: the survival was 98%.

With `Cc1cccc(CCNCc2cc3cc4c(cc3[nH]c2=O)OCO4)c1`, the survival was 85%. Turning to `Cn1c(=O)c2sccc2n2c(CCCC(=O)Nc3ccc(Oc4ccccc4)cc3)nnc12`, the survival is 53%.

As for `COc1ccc2oc(=O)cc(CN3CCN(C(=O)c4ccccc4F)CC3)c2c1`, the survival is 36% (active). In the case of `O=C(CCC1N=C2c3ccccc3N=C(SCc3ccc(F)cc3)N2C1=O)N1CCN(c2ccccc2)CC1` (stereo unspecified), the survival is 57%.

For the compound `COc1ccc(CCNC(=O)c2ccc3c(c2)N(Cc2cccc(Cl)c2)C(=O)c2ccccc2S3=O)cc1OC` (stereo unspecified), the survival is 94%. As to `CCCn1cnc2cc(NC(=O)c3cc(OC)c(OC)c(OC)c3)ccc21`, the survival is 66%. Take `Cc1cccc(CNC(=O)c2ccc(Cn3c(SCc4ccccc4)nc4cccnc43)cc2)c1`: the survival was 92%.

In the case of `Cc1ccc(C(=O)N2c3nc(-c4ccco4)nn3C3(CCCCC3)[C@@H]3CCCC[C@@H]32)cc1`, the survival is 59% (active). `COC(=O)CNC(=O)Nc1cc(C(=O)NCc2ccc(C)cc2)ccc1N1CCCC1`: the survival was 76%. Consider `COc1ccccc1CNc1ccc(-c2nc(-c3ccncc3)no2)cc1[N+](=O)[O-]`, for which the survival is 45% (active).

On to `Cc1ccc(NC(=O)c2c(NC(=O)c3ccccc3)sc3c2CCC3)cc1`, for which the survival was 76%.

As to `Cc1cccc(OCC(=O)Nc2nnc(S(=O)(=O)N3CCCCCC3)s2)c1`, the survival was 48% (active).

With `CCc1ccccc1NC(=O)c1ccc2c(c1)N(Cc1cc(C)ccc1C)C(=O)c1ccccc1S2(=O)=O`, the survival was 84%. For `Cc1ccc(C(=O)Nc2cccc(-c3nc4cccnc4s3)c2C)cc1`, the survival was 111%. As for `Cc1cc(F)ccc1NC(=O)CCSc1nc(-c2ccco2)cc(C(F)(F)F)n1`, the survival was 45%.

For `COc1ccc(OC)c(-c2cc(C(=O)Nc3ccc(C)c(C)c3)no2)c1`, the survival was -1% (active).

`COCCNC(=O)CCC(=O)N1Cc2cccc(OC)c2Oc2ncccc21`: the survival was 89%. Consider `O=C(Nc1ccc(Cl)cc1)C1CCN(c2nc3ccccc3nc2C(F)(F)F)CC1`, for which the survival is 25% (active). The figure for `COc1ccc(N(CC(=O)NCCc2ccccc2)S(=O)(=O)c2ccccc2)c(OC)c1` is 57%; for `COc1ccc(-c2cc(C(=O)NC(C)c3ccccc3)c3cc(C(C)C)ccc3n2)cc1` (stereo unspecified) it is 101%. For the compound `CCOC(=O)C1CCCN(C(=O)c2ccc3c(c2)N(Cc2ccccc2)C(=O)c2ccccc2S3=O)C1` (stereo unspecified), the survival was 120%. On to `CCOc1ccc(C(=O)N(Cc2nc(-c3cccc(C)c3)no2)C(C)C)cc1`, for which the survival is 0% (active). The result for `COc1ccc(Cn2ccn(CC(=O)Nc3cc(C)ccc3C)c(=O)c2=O)cc1` reads 47% (active); that for `Cc1cc(C)cc(OCC(=O)NCCc2nc3ccccc3[nH]2)c1`, 109%; that for `COc1ccc(-c2nc(SCC(=O)Nc3ccccc3)c(-c3ccc(F)cc3)[nH]2)cc1OC`, 49%. `Cc1ccn2c(Nc3ccc4c(c3)OCCO4)c(-c3ccc(C)o3)nc2c1`: the survival is 58% (active). The result for `O=C(CC1(O)C(=O)N(CCc2ccccc2)c2ccc(Br)cc21)c1ccc(F)cc1` (stereo unspecified) reads 55%.
